A selection: hits, their analogues and other compounds. The true share with any hit is near 2.9%.
Shn3 inh set2 = Schnurri-3 reporter inhibition in Clone20 osteoblasts; 360,000 tested, 0.52% active; inhibition, % at 12.5 µM; Clone20 osteoblast Shn3 3'UTR firefly luciferase, 24 h;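 active = mean inhibition of at least 75% with every replicate also reaching 75%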
CF NFkB block = blocks PAF-induced NF-kB reporter in cystic fibrosis cells. KKLEB NF-kB-GFP reporter, GFP fluorescence overnight. inhibition, % at 5 µM. 360,000 tested, 0.86% active. AID 588850;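 active = at least 50% inhibition at 5 µM, scaled per plate between neutral and stimulator controls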;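 note: PAF is a Pseudomonas aeruginosa culture filtrate used as stimulus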
KKLEB tox = CF airway cell cytotoxicity counter-screen; KKLEB CF airway cells viability, ATPlite luminescence, overnight; hits give low values; cells stimulated with P. aeruginosa culture filtrate; activity change (cytotoxicity), % at 5 µM; 360,000 tested, 0.36% active;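 active = corrected activity change at or below -50% at 5 µM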
EBV LMP1 NFkB = Epstein-Barr LMP1 NF-kappaB reporter inhibition; AID 504558; 350,000 tested, 0.69% active; inhibition, % at 12.5 µM; LMP1-induced NF-kappaB luciferase reporter cells, luminescence; in the data active = inhibition above about 41%
HIF-2a inh = blocks HIF-2a reporter activity | 786-0 RCC cells HIF-2a reporter, luciferase luminescence, overnight | inhibition, % at 18.8 µM | 360,000 tested, 0.72% active | AID 624352;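 active = inhibition of the luminescence signal of 40% or more relative to plate controls, in a single-dose primary screen at 18.75 µM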
Peg3 prom inh = Peg3 promoter activity inhibition. HeLa PEG-Prom luciferase reporter, luminescence, overnight. inhibition, % at 20 µM. 360,000 tested, 1.7% active. AID 588405;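 active = inhibition of at least 50% at 20 µM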
Large screens that a line does not name were inactive; ! = not active in a repeat.

CCCC(=O)NC(=S)Nc1c(C)cc(Br)cc1C	none
Oc1cccc(/C=N/NC(=S)NCCN2CCOCC2)c1O	EBV LMP1 NFkB 48
COc1ccc(S(=O)(=O)NC2CC2)cc1Cl	none
Cc1c(C(=O)NN2CCOCC2)oc2ccccc12	none
COc1cccc(-c2sc3ccc(OC)cc3c2-c2ccc(OCCN3CCCC3)cc2)c1	Peg3 prom inh 97.2
Oc1ccc(C=NNC(=S)Nc2ccccc2)nc1	EBV LMP1 NFkB 51.0
O=C1C(Cl)=C(N2CCCCCC2)C(=O)N1c1ccc(Cl)cc1	none
O=C(CN1CCN(CC(=O)Nc2ccc3c(c2)OC2(CCCCC2)O3)CC1)Nc1cccc(F)c1	none
Cc1nc2c(C)cccc2cc1C(=O)N/N=C/c1cccnc1	none
CN(C(=O)CSc1nc(N)c2c3c(sc2n1)CSC(C)(C)C3)c1ccccc1	none
CC1(C)c2[nH]c3ccccc3c2C[C@@H]2C(=O)N(Cc3ccc(F)cc3)C(=O)N21	Peg3 prom inh 62
Cc1ccc(-n2nc3c(=O)n(CCCC(=O)NCc4ccco4)nc(C)c3c2C)cc1	none
CN(CC(=O)Nc1ccc(F)c(F)c1F)C(=O)Cc1ccc2c(c1)OCCO2	none
CC(C)c1ccc2c(c1)CCC1C(C)(CN)CCCC21C (centres undefined)	Peg3 prom inh 109
O=C(COC(=O)c1ccccc1)NCc1ccco1	KKLEB tox -94
COc1ccc(NC(=O)/C(Cl)=C(/Cl)S(=O)Cc2ccccc2)cn1 (centres undefined)	Shn3 inh set2 97.3, CF NFkB block 88.5, KKLEB tox -95.4, EBV LMP1 NFkB 83.1, HIF-2a inh 93.9, Peg3 prom inh 104.6
Cc1c(CC(=O)NCCCC(=O)O)c(=O)oc2c(C)c3oc4c(c3cc12)CCCC4	none
CCOC(=O)N1CCN(C(=O)C2CCN(C(=O)c3ccccc3C)CC2)CC1	Shn3 inh set2 93.3, Peg3 prom inh 106.8
Fc1ccc2[nH]c3c(N4CCN(c5ccccc5)CC4)ncnc3c2c1	Shn3 inh set2 88.9, EBV LMP1 NFkB 50.2, Peg3 prom inh 103.8
CCCCC(=O)NC(NC(=S)N1CCCCCC1)C(Cl)(Cl)Cl (centres undefined)	none
O=C(Nc1ccc(-c2nc3ccccc3[nH]2)cc1)c1ccc2c(c1)OCO2	Peg3 prom inh 64
CC12C=CC(=O)C=C1CCC1C2C(O)CC2(C)C1CCC2(O)C(=O)CO (centres undefined)	CF NFkB block 64
S=C(SSC(=S)N1CCOCC1)N1CCOCC1	Shn3 inh set2 90 (no result: EBV LMP1 NFkB)
NC(CO)c1csc(NC(=O)Nc2ccccc2Cc2ccccc2)n1 (centres undefined)	none (no result: EBV LMP1 NFkB)
C=CCn1c(=O)/c(=C/c2ccc(O)cc2)s/c1=C(/C#N)c1nnc2n1CCCCC2	none
CCCCN1CC(COCc2ccccc2)Oc2cccc(Oc3cc(C)c(C)c(C)c3)c2S1(=O)=O (centres undefined)	Shn3 inh set2 90
Cc1ccccc1OCc1csc(N)n1	none
O=C(O)CSc1nnc(-c2ccccc2)c(-c2ccccc2)n1	none
CCn1c(/C=C/c2c(C)n(CC)c3ccccc23)nc2ccccc2c1=O	none
CCCc1nc(SCC(=O)N2CCC(Cc3ccccc3)CC2)c2c(=O)n(C)c(=O)n(C)c2n1	Peg3 prom inh 99
COc1ccc(Nc2sc(C(=O)c3ccc(Cl)cc3)c(N)c2C(=O)Nc2ccccc2OC)cc1	none
O=C(Nc1cc(S(=O)(=O)N2CCCC2)ccc1OCC(F)(F)F)c1ccncc1	none
CCC(C)NC(=O)COc1ccc(OCc2ccccc2)cc1 (centres undefined)	none
CCOc1cc(/C=N\NC(=O)c2ccc(NC(=O)C(C)(C)C)cc2)ccc1OC(=O)c1ccc(C)cc1	none
Cc1ccc(N=N/C(=C\O)C(=O)c2ccc(Cl)cc2)cc1	CF NFkB block 76, KKLEB tox -57, Peg3 prom inh 75
COc1cccc(NC(=O)C2CCCN2C(=O)Nc2ccccc2)c1 (centres undefined)	none
CCN1CCN(Cc2ccc(NC(=O)c3ccc(C)c(NC(=O)c4nccn4C)c3)cc2C(F)(F)F)CC1	EBV LMP1 NFkB 47
NS(=O)(=O)c1ccc(CCNC(=O)CN2CCCCCC2)cc1	none
Cc1nn(Cc2noc(C(=O)NC3CCC(C)CC3)n2)c(C)c1Br (centres undefined)	Shn3 inh set2 90
CCCCN1CC(COCc2ccccc2)Oc2cccc(Oc3ccccc3)c2S1(=O)=O (centres undefined)	none
Cc1cc(C)c(NC(=S)NC(CO)(CO)CO)c(C)c1	none
Cc1nc([N+](=O)[O-])c(Br)n1CC(=O)c1ccc2ccccc2c1	Shn3 inh set2 95, CF NFkB block 64, KKLEB tox -52
CCOC(=O)C1CCN(C(=O)C(C)N(c2ccc(Oc3ccccc3)cc2)S(C)(=O)=O)CC1 (centres undefined)	Shn3 inh set2 87
Cc1ccc(N=C2NC(=O)/C(=C/c3cn(C)c4ccccc34)S2)cc1C	CF NFkB block 53
CN(C(=O)c1ccc2c(c1)OCO2)C1CCS(=O)(=O)C1 (centres undefined)	none
COc1ccc(C(=O)Nc2ccc3c(c2)C(=O)c2ccccc2C3=O)cc1OC	none
O=S(=O)(/N=C/c1ccccc1O)c1cccs1	none
O=C1CSC(c2ccc3c(c2)OCO3)N1c1ccc(Oc2ccccc2)cc1 (centres undefined)	KKLEB tox -97.0
CC(C)C[C@@H](CN1C(=O)C(=O)NC[C@@H]1CC(C)C)NC(=O)Cc1ccccc1	none
CO[C@@H]1CN(C)C(=O)c2cc(NC(=O)Nc3cc(F)ccc3F)ccc2OC[C@H](C)N(C(=O)c2cnccn2)C[C@@H]1C	none (no result: Shn3 inh set2, CF NFkB block, KKLEB tox, EBV LMP1 NFkB, Peg3 prom inh)
COc1ccc(CC(N)c2csc(NC(=O)C(c3ccccc3)c3ccccc3)n2)cc1 (centres undefined)	Peg3 prom inh 98 (no result: EBV LMP1 NFkB)
COc1ccc(-c2cc3c(=O)n(CC(=O)NCCCN4CCN(Cc5ccccc5)CC4)ncn3n2)cc1	EBV LMP1 NFkB 50.4
Cc1ccc(NCCCn2cnc(C(=O)Nc3ccc(C)c(C)c3)n2)cc1C	none
COc1ccc(-c2cc(-c3ccc(O)cc3)nc(N)c2C#N)cc1	none
COCCn1c(C)cc(C(=O)CSc2nnnn2C2CCCC2)c1C	EBV LMP1 NFkB 70
COc1ccccc1-n1c(-c2ccccc2)c[n+]2c1CCc1ccccc1-2	Shn3 inh set2 90!
Cc1oc(-c2ccc(Cl)cc2)nc1CN1CCC(C(=O)N2CCc3ccccc3C2)CC1	Peg3 prom inh 79.4
NC(N)=Nc1nc(-c2ccccc2)c2ccccc2n1	Peg3 prom inh 57
COC1=C(N)C(=O)c2nc(-c3nc(C(=O)O)c(C)c(-c4ccc(OC)c(OC)c4O)c3N)ccc2C1=O	Shn3 inh set2 114 (no result: CF NFkB block, KKLEB tox, EBV LMP1 NFkB, HIF-2a inh, Peg3 prom inh)

Source: PubChem (several laboratories)
